In the library only some 27% were active in any assay of this set; here they are far more common.
CYP2C19 inh – blocks human cytochrome P450 2C19 | P33261 | CYP2C19 Supersomes, luciferin-H EGE luminescence, 30 min | inhibition, % at 5 µM | actives 21% (n = 96,000) | AID 778;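 active = CYP2C19 inhibition above a set limit at 5 µM in the primary screen, cut at about 50% in these data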;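 note: plate controls were negative control wells for no effect and 2.5 mM tranylcypromine positive control for full effect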
Target sequence (P33261 whole entry, looked up): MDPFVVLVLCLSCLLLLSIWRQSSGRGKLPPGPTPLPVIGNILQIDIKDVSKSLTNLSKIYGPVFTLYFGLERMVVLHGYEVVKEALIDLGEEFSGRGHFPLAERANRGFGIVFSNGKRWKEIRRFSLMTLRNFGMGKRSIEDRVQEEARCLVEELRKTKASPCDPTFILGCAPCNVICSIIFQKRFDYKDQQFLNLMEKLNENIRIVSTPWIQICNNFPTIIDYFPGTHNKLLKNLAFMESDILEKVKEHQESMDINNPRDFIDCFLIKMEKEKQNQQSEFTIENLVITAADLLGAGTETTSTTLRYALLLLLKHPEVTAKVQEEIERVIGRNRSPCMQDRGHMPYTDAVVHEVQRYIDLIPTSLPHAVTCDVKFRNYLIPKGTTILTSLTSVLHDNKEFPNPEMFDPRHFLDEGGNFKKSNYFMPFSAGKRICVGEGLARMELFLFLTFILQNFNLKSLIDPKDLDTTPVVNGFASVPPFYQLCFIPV
CYP2C9 act – activators of human CYP2C9; P11712; recombinant CYP2C9, luciferin-H conversion, luminescence; active compounds read high; factor 1 = untreated enzyme, 0 = blocked; activation factor at 5 µM; actives 1.4% (n = 96,000);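 active = activation factor of 2 or more for CYP2C9 at a 5 µM dose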;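 note: 0 = sulfaphenazole-blocked wells and 1 = vehicle-only wells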
Cav3 T inh – blocks human Cav3.2 T-type calcium channel. O95180. Cav3.2-expressing cells, Fluo-4 calcium fluorescence FDSS; active compounds read low. B-score at 10 µM. actives 4% (n = 100,000). AID 449739;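 active = single-dose well whose peak fluorescence ratio is a statistical outlier from its plate by either plate-standardised score or position-corrected B-score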
CYP2C19 activ – activators of human cytochrome P450 2C19. recombinant CYP2C19, luciferin-H EGE luminescence; active compounds read high; 0 = fully inhibited enzyme, 1 = untreated enzyme. activation factor at 5 µM. 96,000 tested, under 10 active;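 active = activation factor of at least 2 at 5 µM in the primary screen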;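 note: 0 = wells with 2.5 mM tranylcypromine and 1 = vehicle-only wells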
CYP2C9 inh – blocks human cytochrome P450 2C9; P11712; CYP2C9 Supersomes, luciferin-H conversion, luminescence; inhibition, % at 5 µM; actives 20% (n = 96,000); AID 777;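 active = blocking of liver enzyme CYP2C9 beyond about 50% at 5 µM, limit read from the data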
* hit, by the source's call; · = not tested or not shown.

SMILES | CYP2C19 inh | CYP2C9 act | Cav3 T inh | CYP2C19 activ | CYP2C9 inh
Cn1c(=NC(=O)C2CC2)sc2cccc(F)c21 | 36 | 1 | -0.65 | 0.6 | 1
COC(=O)/C=C/CSC1=N/C(=C/c2ccc(-n3cncn3)cc2)C(=O)N1 | 2 | 0.7 | 0.34 | 1 | 25
COc1ccc(OCCSc2nnc(-c3ccc(OC)cc3)n2N)cc1 | 38 | 0.7 | 0.073 | 0.6 | 32
Cc1cccc(Nc2nnc(SCc3cn4ccsc4n3)s2)c1 | 74* | 0.4 | -0.66 | 0.3 | 57*
O=c1c2ccccc2nc(SCc2nnc(-c3ccccc3)o2)n1-c1ccccc1 | 35 | 0 | -2.6 | 0.6 | 95*
Cn1cccc1C(=O)NC(=O)COC(=O)C12CC3CC(CC(O)(C3)C1)C2 | 17 | 0.7 | 0.18 | 0.8 | 29
Cc1ccc(-n2nnc(-c3ccnc4ccccc34)n2)cc1 | · | · | -0.9 | · | ·
CC(=O)Nc1ccc(NS(=O)(=O)Cc2ccccc2)cc1 | 58* | 0.6 | -0.041 | 0.4 | 37
[N-]=[N+]=CC(=O)c1ccnc(C(=O)C=[N+]=[N-])c1 | -5 | 1 | -0.91 | 1.1 | 5
CC1CCCC(C(=O)O)N1C(=O)CCSSCCC(=O)N1C(C)CCCC1C(=O)O (stereo unspecified) | -12 | 1.1 | 0.0056 | 1.1 | -14
O=C(COC(=O)c1cccnc1Nc1cccc(C(F)(F)F)c1)NCCN1C(=O)CSC1=O | 63* | 0 | -1.4 | 0.4 | 97*
CO/N=C(/CNC(=O)c1ccc(F)cc1)c1ccc(Cl)cc1 | 86* | 0.4 | · | 0.1 | 64*
O=C(CN1C(=O)COc2ccccc21)N(Cc1cccnc1)Cc1cccc(F)c1 | 87* | 0.1 | -0.01 | 0.1 | 91*
CCOC(=O)Cc1csc(NC(=O)c2cccc(OC)c2)n1 | 27 | 0.3 | 0.73 | 0.7 | 65*
CCOc1ccc(S(=O)(=O)NCc2ccncc2)cc1 | 100* | 0.2 | -0.03 | 0 | 79*
COc1ccc(OC)c(NC(=O)CSc2nnc(Cn3c(=O)sc4ccccc43)n2C)c1 | · | · | 0.3 | · | ·
Cc1ccc(-n2c(CSc3nc(C)cc(C)n3)nnc2SCC(=O)N2CCCC2)cc1 | -4 | 1 | -0.037 | 1 | 3
Cc1ccc(C2CN=NC23CCc2ccccc2C3=O)cc1 (stereo unspecified) | 75* | 0.7 | -0.93 | 0.3 | 26
O=C(COC(=O)c1ccc2c(c1)OCO2)NCc1ccc(Cl)cc1 | 37 | 2* | -0.3 | 0.6 | -98
CCOC(=O)c1sc(=S)n(-c2ccc3c(c2)OCO3)c1N | 64* | 1 | -2.8 | 0.4 | 3
Cc1ccc(N2C(=O)C3ON(c4ccccc4)C(c4ccncc4)C3C2=O)cc1 (stereo unspecified) | 100* | 0 | -0.6 | 0 | 97*
Cc1nn(Cc2ccccc2)c2c1C(c1ccncc1)C(C#N)=C(N)O2 (stereo unspecified) | 92* | 0 | · | 0.1 | 100*
Cc1ccc(N2C(=O)N(CC(=O)C(C)(C)C)c3ccccc3S2(=O)=O)cc1 | · | · | -2.6 | · | ·
Fc1ccc(-n2nnnc2-c2cnc(-c3cccs3)nc2C(F)(F)F)cc1 | 34 | 0.1 | -3.3 | 0.7 | 86*
COC(=O)CSC1=C(C#N)C(c2ccc(F)cc2)CC(=O)N1 (stereo unspecified) | 72* | 0.1 | -0.095 | 0.3 | 90*
SMILES | CYP2C19 inh | CYP2C9 act | Cav3 T inh | CYP2C19 activ | CYP2C9 inh
COCc1c(C(N)=O)nnn1-c1nonc1N | 4 | 1 | 1 | 1 | 0
CC(C)C1S/C(=N/N=C/c2cccs2)NC1=O (stereo unspecified) | 6 | 0.8 | · | 0.9 | 21
CC(C)c1ccc(NC(=O)C(c2ccc3c(c2)OCO3)N2CCCCC2)cc1 (stereo unspecified) | 12 | 1 | -2.5 | 0.9 | 1
Cc1ccc(CCNS(=O)(=O)c2cnc[nH]2)cc1 | 73* | 0 | 0.41 | 0.3 | 98*
CCOc1ncccc1C(=O)OCC(=O)c1cc(C)n(Cc2ccco2)c1C | 80* | 2.3* | -4.9* | 0.2 | -127
COCCN(C(=O)c1ccco1)C(C(=O)NC1CCCC1)c1cccs1 (stereo unspecified) | · | · | 0.0045 | · | ·
O=C1NCCc2c1[nH]c1ccccc21 | -11 | 1.1 | 1.1 | 1.1 | -9
S=C(c1ccc(-c2cccc(Cl)c2)o1)N1CCOCC1 | 50* | 0.8 | -1.9 | 0.5 | 16
O=C(NCc1ccco1)c1cc2c(s1)CSC2 | 32 | 0.4 | 0.77 | 0.7 | 56*

Source: PubChem
